Compounds with a hit are over-represented: about 11% of the library has one in this group of screens.
Sfp PPTase inh: qHTS Assay for Inhibitors of Bacillus subtilis Sfp phosphopantetheinyl transferase (PPTase). Biochemical Sfp PPTase activity, qHTS. Potency, µM, inactives show largest response in the series, negative = inhibition, usual class: inhibitors. 310,000 compounds, 3.5% hits. AID 1490, 2009;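 further: the enzyme is Sfp with the accession as filed and its product quenches rhodamine fluorescence; potency means the concentration at half of the fitted maximal effect; 0% = enzyme reaction without inhibitor and -100% = no enzyme wells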
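Step 1, compound plus 15 nM Sfp-PPTase, 15 min, room temperature. Step 2, add rhodamine-CoA (5 uM) and BHQ-2-YbbR (12.5 uM). Step 3, read 525/598 nm fluorescence at 0 and 30 min.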
Coupling enz: qHTS Assay for Inhibitors of Fructose-1,6-bisphosphate Aldolase from Giardia Lamblia: Coupling assay counterscreen; coupling enzyme system counterscreen, AmpLite Red fluorescence; activity change, negative = inhibition, % at 58.2 µM, hits read low; 290,000 compounds, 0.67% hits; in the data active means activity change below about -30%
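Compounds tested against the coupling enzymes alone at 57.5 uM final; readout was AmpLite Red fluorescence (525/598 nm) after 20 min at RT.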
Tau fibril ThT: qHTS for Inhibitors of Tau Fibril Formation, Thioflavin T Binding | Microtubule-associated protein tau (Homo sapiens), P10636 | recombinant tau K18 P301L, heparin-induced fibrillization, ThT fluorescence | Potency, µM (series often up to 57.4 µM), without a hit: top-dose activity, negative = inhibition, actives largely listed as inhibitors | 270,000 compounds, 2.1% hits; further: potency means the concentration at half of the fitted maximal effect; nearly all actives have a fitted effect of over 55% in size
Target sequence (P10636 561-689 P618L limits assumed): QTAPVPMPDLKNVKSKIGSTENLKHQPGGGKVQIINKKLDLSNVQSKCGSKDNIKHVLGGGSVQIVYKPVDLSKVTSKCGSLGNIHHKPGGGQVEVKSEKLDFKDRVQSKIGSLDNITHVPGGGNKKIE
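Fibril formation assay: tau K18 P301L at 15 uM with trace Alexa 594 label, heparin inducer 20 uM, pH 7 sodium acetate buffer, 37 C for 6 hr; endpoint ThT signal.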
Tau FP inhib: qHTS for Inhibitors of Tau Fibril Formation, Fluorescence Polarization | Microtubule-associated protein tau (Homo sapiens), P10636 | 280,000 compounds, 0.39% hits | K18 P301L tau heparin fibrillization, Alexa594 FP, 6 h | Potency, µM (top dose mostly 57.7 µM), inactives show at the top dose activity, negative = inhibition, actives largely listed as inhibitors; further: potency means the concentration at half of the fitted maximal effect; nearly all actives have a fitted effect of over 55% in size
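Human K18 P301L fragment (15 uM unlabeled plus 0.24 uM Alexa 594-labeled) in 100 mM sodium acetate pH 7 with compound, aggregation induced by 20 uM heparin for 6 hr at 37 C. ThT (30 uM) added for 1 hr, then Alexa 594 FP read.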
Tau fluor cs: Counterscreen qHTS for Inhibitors of Tau Fibril Formation, Fluorescence Polarization | tau K18 P301L (four-repeat tau fragment) Alexa594 fluorescence, heparin fibrillization | Potency, µM (titrated, usually from 57.7 µM), inactives show top-dose activity change, negative = decrease | 280,000 compounds, 0.93% hits; further: potency means the concentration at half of the fitted maximal effect; nearly all actives have a fitted effect of over 55% in size
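Human K18 P301L tau (15 uM unlabeled plus 0.24 uM Alexa 594-labeled, final) in 100 mM sodium acetate pH 7 was mixed with compound and 20 uM heparin and incubated 6 hr at 37 C.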
G9a block: qHTS Assay for Inhibitors of Histone Lysine Methyltransferase G9a. Histone-lysine N-methyltransferase EHMT2 (Homo sapiens), Q96KQ7. G9a H3K9 monomethylation, AlphaScreen, 2 h. Potency, µM (highest dose often 102 µM), without a hit: top-dose activity, negative = inhibition, hits mostly inhibitors. 350,000 compounds, 8.8% hits. AID 504332, 2011; further: potency means the concentration at half of the fitted maximal effect; nearly all actives have a fitted effect of over 75% in size
Target sequence (Q96KQ7 913-1193 limits assumed): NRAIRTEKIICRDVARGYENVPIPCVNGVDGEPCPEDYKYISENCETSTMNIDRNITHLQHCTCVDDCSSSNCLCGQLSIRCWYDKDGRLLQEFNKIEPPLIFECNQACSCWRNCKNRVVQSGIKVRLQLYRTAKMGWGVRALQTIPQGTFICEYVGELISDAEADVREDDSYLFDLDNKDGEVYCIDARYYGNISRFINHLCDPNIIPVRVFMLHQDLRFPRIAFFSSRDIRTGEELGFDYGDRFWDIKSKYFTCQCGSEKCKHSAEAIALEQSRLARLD
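Step 1: enzyme (final 20 nM) with compound, 15 min RT. Step 2: substrate peptide 500 nM and SAM 20 uM, 2 h RT. Step 3: anti-H3K9me1 antibody and AlphaScreen beads, 10 min, then plate read.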
* = called active by the depositor; u = inconclusive; x = no result shown; ! = repeats disagree; [ ] = remark or other dose. Unless noted, the call rests on the fitted dose curve; in most records, active means well fitted curve in the direction sought with a large enough effect; inconclusive means small, poorly fitted or top-dose-only effect, or another doubt; inactive means no such curve, though single readings can be large; an effect the other way counts as inactive or inconclusive. Unless noted, on the % scale 0 is the no-effect control and ±100 the full control effect.

SMILES	Sfp PPTase inh	Coupling enz	Tau fibril ThT	Tau FP inhib	Tau fluor cs	G9a block
CN1CCc2c(sc3c2c(=O)n(-c2ccccc2)c2nncn32)C1	-24%	-6	u	-12%	-10%	u
CN1Cc2sccc2C(c2ccc(O)c(O)c2)C1 (stereo not given)	x	x	x	x	x	8.4µM*
Cc1c(N=C2SCC(=O)N2/N=C/c2ccccc2Cl)c(=O)n(-c2ccccc2)n1C	5%	0	-12%	8%	-9%	u
O=C(CN1CCN(c2cccc(Cl)c2)CC1)Nc1nccs1	6%	0	-2%	1%	-8%	40µM*
Cc1cc(C(=O)COC(=O)CC2Sc3ccccc3NC2=O)c(C)n1-c1ccc(Br)cc1 (stereo not given)	-6%	-6	12%	2%	13%	56µM*
CN(Cc1ccon1)C(=O)CC1C(=O)NCCN1Cc1ccc(F)c(F)c1 (stereo not given)	4%	x	x	x	x	x
CCOC(=O)COc1ccc2c(C#N)c3ccccn3c2c1	-20%	-60*	-10%	5%	-22%	6%
Cc1c(NS(=O)(=O)c2cc(C(=O)NCCN(C)C)ccc2Cl)c(=O)n(-c2ccccc2)n1C	11%	-2	x	x	x	u
CCOC(=O)c1[nH]c2ccc(OC)cc2c1NC(=O)CCN1CCC(C)CC1	-7%	3	-11%	-7%	-15%	4.5µM*
Cc1ccc(CNC(=O)c2ccc3c(c2)N(Cc2cccc(C)c2)C(=O)CS3)cc1	x	x	12%	-6%	-15%	3%[59 µM]
CC(C)C(C(=O)O)N1C(=O)/C(=C/c2ccc(Br)cc2)SC1=S (stereo not given)	u	10	x	x	x	x
Cc1ccc(NC(=S)Nc2ccccn2)c(C)c1	-2%	0	u	-7%	-26%	u
CC1CCCCC1NC1=NCCCS1 (stereo not given)	28%	1	-1%	3%	-5%	-6%
O=S(=O)(Nc1nc2ccccc2nc1NCc1ccco1)c1cccs1	-23%	5	-15%	-11%	-18%	50µM*
Cc1ccn2c(Nc3ccc4c(c3)OCCO4)c(-c3cccs3)nc2c1	x	x	u	u	u	14µM*
COC(=O)c1cc(CN2CCN(c3ccccc3C)CC2)ccc1O	-11%	0	-14%	-3%	-15%	7.1µM*
CCOC(=O)c1c(N2C(=O)C3C4C=CC(O4)C3C2=O)sc2c1CCCC2 (stereo not given)	8.9µM*	2	-7%	0%	4%	1.8µM*
CCOC(=O)N1CCc2c(sc3c2C(=O)NC(c2cc(OC)c(OC)c(OC)c2)N3)C1 (stereo not given)	x	x	16µM*	-7%	-25%	u
O=C(O/N=C(\c1ccccc1)c1ccccn1)c1ccc(Cl)c(Cl)c1	2%	5	-22%	-10%	-11%	3.5µM*
Cc1cc(N/N=C/c2ccccc2Br)nc2ccccc12	u	-2	u	-1%	-25%	31%
CCOC(=O)C1CCN(S(=O)(=O)c2cc(-c3cc(C)no3)ccc2OC)CC1	x	x	-6%	-5%	-15%	3%[59 µM]
CC[n+]1c(C)sc2sc3ccccc3c21	2.8µM*	-4	x	-60%	-11%	1µM*
COc1ccc(S(=O)(=O)n2nc(C)c(S(=O)(=O)N3CCCCC3)c2C)cc1	x	x	0%	-2%	7%	0%[59 µM]
O=C(COC(=O)c1ccc(Cl)cc1O)Nc1cccnc1Cl	13%	2	-2%	1%	-3%	50µM*
Cc1ccc(C)n1-c1ccc(-c2ccn[nH]2)cc1	17%	1	u	-10%	-20%	u
SMILES	Sfp PPTase inh	Coupling enz	Tau fibril ThT	Tau FP inhib	Tau fluor cs	G9a block
COc1ccc(Br)c(OC)c1C(=O)NC(=O)Nc1nc(C)cc(C)n1	18%	-31*	-6%	-5%	-5%	-2%
CCOc1ccccc1CNC(=O)CCn1ccc2cc(S(=O)(=O)N3CCC(C)CC3)ccc21	x	x	1%	3%	-16%	-7%[59 µM]
CCC(=O)Nc1ccc(NC(=O)Cc2ccccc2)cn1	4%	-15	1%	5%	7%	56µM*
CCOC(=O)N1CCC(=NNS(=O)(=O)c2cccc([N+](=O)[O-])c2)CC1	56µM*	1	-13%	2%	-6%	u
COc1cccc(/C=C/C2=CC(C)(C)NC(=S)N2)c1	15%	4	-7%	6%	5%	32µM*
CCOC(=O)C1=C(C)N=c2s/c(=C\c3ccc(C(=O)O)cc3)c(=O)n2C1c1ccc(F)cc1 (stereo not given)	u	10	x	x	x	79µM*
S=c1[nH]ncn1/N=C/c1cccc(Oc2ccccc2)c1	-20%	-7	-17%	9%	-15%	-123%
Cc1cc(Br)cc2c1N(Cc1ccccc1OC(C)C)C(=O)C2=O	x	x	25µM*	u	u	8.9µM*
CC(OC(=O)CSc1ccc(F)cc1)C(=O)NC1(C#N)CCCCC1 (stereo not given)	7%	x	x	x	x	x
O=C(CC1NC(=O)NC1=O)Nc1ccc(Cl)cc1 (stereo not given)	18%	3	0%	-3%	-5%	-8%
